# Target: Torsin-1A (Homo sapiens) (UniProt O14656)
# Experiment: torsin A binders from cell lysate, primary screen, small-molecule microarray, wild-type, 635/667 nm (AID 1149)
# Details: COS7 hTOR1A-WT lysate, 635 nm fluorescence, higher = more signal
# Sequence of Torsin-1A (Homo sapiens) (O14656 whole entry, looked up): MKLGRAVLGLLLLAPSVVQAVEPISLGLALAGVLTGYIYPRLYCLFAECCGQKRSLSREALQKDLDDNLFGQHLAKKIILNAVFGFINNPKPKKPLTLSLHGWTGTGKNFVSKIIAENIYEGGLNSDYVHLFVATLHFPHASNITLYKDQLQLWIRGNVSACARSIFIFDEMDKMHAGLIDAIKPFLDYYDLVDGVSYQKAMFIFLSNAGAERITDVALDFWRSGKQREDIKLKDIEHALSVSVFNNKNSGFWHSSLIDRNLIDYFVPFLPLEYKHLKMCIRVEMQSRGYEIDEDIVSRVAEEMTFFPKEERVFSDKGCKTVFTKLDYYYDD
row,Compound,composite z-score
1,CCN1C(=O)[C@H]2[C@H]3[C@H](O)[C@H](O)CC(=NOCC=C(C)CCC=C(C)C)[C@H]3CC[C@H]2C1=O,0.896
2,O=C1[C@H]2[C@H]3[C@H](O)[C@H](O)CC(=NOCc4ccccc4)[C@@H]3CC[C@H]2C(=O)N1C1CCCCC1,-0.0289
3,CC(C)=CCCC(C)=CCON=C1[C@H]2CCn3c(=O)n(Cc4cc5c(cc4Cl)OCO5)c(=O)n3[C@H]2[C@H](O)[C@@H]2O[C@H]12,1.62
4,CCCNC(=O)OC[C@H]1O[C@H](CCON=C[C@@H](OC)[C@H](C)C=CCC(=O)OC)C=C[C@@H]1Oc1ccc(OC)cc1,0.525
5,COC(=O)[C@H](C)NC(=O)[C@@H](C)CO,0.927
6,C=CCOC(=O)[C@H]1[C@@H]2C(=O)O[C@@H](c3ccccc3)[C@@H](c3ccccc3)N2[C@@H](c2ccc(OCCOC(=O)[C@H]3C[C@H]4C(=O)N5CCC[C@H]5C(=O)N4[C@H]3c3cccc(OCCO)c3)cc2)[C@]12C(=O)Nc1ccc(I)cc12,1.95
7,CCCCC(=C=CC[C@H](O)c1ccccc1OCCO)C[C@H](O)COCc1ccccc1,1.08
8,COc1ccc(-c2ccc3c(n2)CCCN3CC(O)CN2CCCc3nc(C)c(C)cc32)cc1 (stereo not given),0.785
9,C[C@H]1Cc2c(-c3ccccc3)nc3c(c2CO1)CN(CCOc1ccccc1)CC3,0.132

# Target: Torsin-1A (Homo sapiens) (UniProt O14656)
# Experiment: small-molecule binders of mutant TOR1A in lysate, primary screen, cell lysate, small-molecule microarray, COS7 lysate, 635/667 nm fluorescence (AID 1150);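 note: score pools 667 nm emission and signal to noise measuring lysate protein binding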
# Details: COS7 hTOR1A mutant lysate, 635 nm fluorescence, higher = more signal
row,Compound,composite z-score
1,C=CC[C@@H]1C=C[C@H](ON=C2c3cc(OC)ccc3O[C@H](c3cccc(OC)c3)[C@H]2O)[C@@H](CO)O1,-0.129
2,COCCOC(=O)N1C(=O)[C@@]2(c3cc(C#CCNC(N)=O)ccc31)[C@H](c1ccc(O)cc1)N1[C@H](c3ccccc3)[C@H](c3ccccc3)OC(=O)[C@H]1[C@@H]2C(=O)N1CCCCCCC1,0.527
3,CC(C)(C)N1C(=O)[C@H]2[C@H]3[C@H](O)[C@H](O)CC(=NOCc4ccccc4)[C@@H]3CC[C@H]2C1=O,0.119
4,O=C1C[C@]2(c3ccc([N+](=O)[O-])cc3)C(=O)N(CCN3CCOCC3)c3cc(CO)ccc3[C@H]2N1CC12CC3CC(CC(C3)C1)C2,-0.862
5,CC[C@@H](c1ccccc1)n1c(=O)n2n(c1=O)[C@H]1[C@H](O)[C@@H]3O[C@@H]3C(=NOCC(C)C)[C@H]1CC2,-0.115
6,O=C1[C@H]2[C@H]3[C@H](O)[C@H](O)CC(=NO[C@@H]4O[C@H](CO)[C@@H](O)[C@H](O)[C@H]4O)[C@@H]3CC[C@H]2C(=O)N1Cc1ccc2c(c1)OCO2,0.254
7,CC(C)=C1C(=O)C(c2ccccc2)=C2CN3C(=O)N(CCc4ccccc4)C(=O)[C@]3(Cc3ccc(F)cc3)[C@H]21,-1.7
8,CO[C@@H]1COC(=O)CCC[C@@H](C)[C@H](OC)COC(=O)[C@H](Cc2ccccc2)NC(=O)CC=C[C@H]1C,-0.0271
9,Cc1ccc(F)cc1S(=O)(=O)N[C@@H]1CCN(Cc2ccc(CC(C)C)cc2)C1,-0.859
10,CC(C)[Si]1(C(C)C)O[C@@H](c2ccccc2)c2cc(C3CC3)nc(-c3ccccc3)c21,-0.124
11,COC(=O)[C@@]1(Cc2ccc(F)cc2)[C@H]2c3cc(C(=O)N(C)C)n(Cc4ccc(OC)c(OC)c4)c3C[C@H]2CN1C(=O)c1ccccc1,0.1
12,CCOC(=O)CCN1C(=O)[C@H]2[C@H]3[C@H](O)C=CC(=O)[C@@H]3CC[C@H]2C1=O,-0.364
13,C[C@H](c1ccccc1)N1C(=O)[C@H]2[C@@H]3C(=CC[C@H]2C1=O)C(=O)[C@H]1O[C@H]1[C@H]3O,-0.0342
14,CS(=O)(=O)CCOC(=O)C1=CC(CCCO)=CC(c2cccs2)N(Cc2cccc(OC(F)(F)F)c2)C=C1C(=O)OCCS(C)(=O)=O (stereo not given),0.88
15,O=C1[C@H]2[C@H]3[C@H](O)[C@H](O)CC(=NO[C@@H]4O[C@H](CO)[C@@H](O)[C@H](O)[C@H]4O)[C@H]3CC[C@H]2C(=O)N1Cc1ccc2c(c1)OCO2,0.181
16,Cc1cc2c(nc1C)CCCN2CC(C)ON=C1[C@H]2CCn3c(=O)n(-c4ccccc4)c(=O)n3[C@H]2[C@H](O)[C@@H]2O[C@H]12 (stereo not given in full),0.246
17,Cc1cc(C)c(-c2cc([C@H](C)ON=C3[C@H]4CCn5c(=O)n(-c6ccccc6)c(=O)n5[C@H]4[C@H](O)[C@@H]4O[C@H]34)on2)c(C)c1,0.754
18,COc1ccc([Si](C)(C)[C@@H]2[C@@H](CCO)O[C@]3(C(=O)N(Cc4ccc(NC(C)=O)cc4)c4ccccc43)[C@H]2C)cc1,1.21

row,Compound,composite z-score
1,c1ccc(C2NCCc3c2[nH]c2ccccc32)cc1 (stereo not given),0.462
2,CC(=O)C[C@H](O)[C@@H](NC(=O)OC(C)(C)C)C(C)C,-0.657
3,CO[C@H]1O[C@H](CO)[C@@H](OC(=O)Nc2ccc(C#N)cc2)[C@H](OC(=O)c2cc3ccccc3[nH]2)[C@H]1OC(=O)c1cc2ccccc2[nH]1,1.36
4,CO[C@@H]1COC(=O)[C@@H]2CCCN2C(=O)[C@@H](C)COC(=O)[C@H](COCc2ccccc2)NC(=O)CC=C[C@H]1C,0.121
5,COc1ccc(O[C@H]2C=C[C@@H](c3ccccc3)O[C@@H]2COC(=O)CCC(C)=NO[C@H](C)c2cn([C@@H]3COC[C@H]3O)nn2)cc1,0.419
6,CC(CCC(=O)OC[C@H]1O[C@H](C#Cc2ccccc2)C=C[C@@H]1Oc1ccc(C)cc1)=NO[C@@H](C)c1cn([C@H](CO)Cc2ccccc2)nn1,-0.146
7,CO[C@H]1COC(=O)[C@H](C)COC(=O)CC=C[C@@H](C)[C@H](OC)COC(=O)CC=C[C@@H]1C,0.666
8,CCc1cccc(NC(=O)O[C@H]2[C@H](OC(=O)Nc3ccc4c(c3)OCO4)[C@@H](OC(=O)Nc3ccc4c(c3)OCO4)[C@@H](OC)O[C@@H]2CO)c1,0.731
9,CCOC(=O)C[C@H]1[C@H](OC(=O)c2cc3ccccc3oc2=O)[C@@H](NC(=O)c2ccc3ccccc3n2)c2cc(OCCCO)ccc2N1C(=O)c1ccccc1,1.37
10,CCN1C(=O)[C@H]2[C@H]3[C@H](O)[C@H](O)CC(=NOCC=C(C)CCC=C(C)C)[C@H]3CC[C@H]2C1=O,0.43
11,O=C1[C@H]2[C@H]3[C@H](O)[C@H](O)CC(=NOCc4ccccc4)[C@@H]3CC[C@H]2C(=O)N1C1CCCCC1,-0.47
12,CC(C)=CCCC(C)=CCON=C1[C@H]2CCn3c(=O)n(Cc4cc5c(cc4Cl)OCO5)c(=O)n3[C@H]2[C@H](O)[C@@H]2O[C@H]12,0.718
13,CCCNC(=O)OC[C@H]1O[C@H](CCON=C[C@@H](OC)[C@H](C)C=CCC(=O)OC)C=C[C@@H]1Oc1ccc(OC)cc1,0.422
14,COC(=O)[C@H](C)NC(=O)[C@@H](C)CO,0.461
15,C=CCOC(=O)[C@H]1[C@@H]2C(=O)O[C@@H](c3ccccc3)[C@@H](c3ccccc3)N2[C@@H](c2ccc(OCCOC(=O)[C@H]3C[C@H]4C(=O)N5CCC[C@H]5C(=O)N4[C@H]3c3cccc(OCCO)c3)cc2)[C@]12C(=O)Nc1ccc(I)cc12,2.23
16,CCCCC(=C=CC[C@H](O)c1ccccc1OCCO)C[C@H](O)COCc1ccccc1,0.259
17,COc1ccc(-c2ccc3c(n2)CCCN3CC(O)CN2CCCc3nc(C)c(C)cc32)cc1 (stereo not given),1.15
18,C[C@H]1Cc2c(-c3ccccc3)nc3c(c2CO1)CN(CCOc1ccccc1)CC3,0.565

# From PubChem BioAssay
